Rows were chosen to be rich in hits. Some 7% of all compounds tested hit in one or more screens of this group.
ADAM10 inh – inhibitors of human ADAM10 | O14672 | recombinant ADAM10, EDANS/DABCYL FRET peptide cleavage, 3 h | inhibition, % at 7 µM | actives 0.62% (n = 370,000);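 active means inhibition above a per-campaign cutoff equal to the mean of compounds falling between control-based bounds plus 3 SD, cut at about 20% in these data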;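 further: 0% = DMSO wells while the 100% control is not disclosed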
Target sequence (O14672 214-748 limits assumed): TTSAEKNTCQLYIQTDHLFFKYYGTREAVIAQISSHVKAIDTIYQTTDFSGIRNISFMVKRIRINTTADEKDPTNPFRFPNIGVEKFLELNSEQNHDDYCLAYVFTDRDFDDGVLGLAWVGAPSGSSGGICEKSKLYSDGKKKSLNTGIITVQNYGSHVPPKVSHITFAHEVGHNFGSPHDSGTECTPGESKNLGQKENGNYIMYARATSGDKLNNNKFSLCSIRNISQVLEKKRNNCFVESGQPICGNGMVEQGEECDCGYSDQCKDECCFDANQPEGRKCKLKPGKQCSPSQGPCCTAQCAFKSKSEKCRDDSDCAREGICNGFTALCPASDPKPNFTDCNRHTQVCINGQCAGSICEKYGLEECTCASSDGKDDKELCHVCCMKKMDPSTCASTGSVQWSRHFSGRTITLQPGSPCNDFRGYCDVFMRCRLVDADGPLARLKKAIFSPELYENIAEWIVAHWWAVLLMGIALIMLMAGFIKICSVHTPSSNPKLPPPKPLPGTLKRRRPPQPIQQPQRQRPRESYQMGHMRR
rCAG RNA binder – r(CAG) repeat RNA binding; TO-PRO-1 dye displacement fluorescence; inhibition, % at 3 µM; actives 1.3% (n = 370,000); AID 651821;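 active means inhibition above the plate cutoff, the mean of all test compounds on that plate plus 3 SD, cut at about 35% in these data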;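 further: 0% = DMSO alone and 100% = 100 µM mitoxantrone as full dye displacement; higher means more dye released from RNA so lower well fluorescence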
NR3A LBD binder – modulates the human NR3A ligand-binding domain; NR3A LBD differential scanning fluorimetry, Tm shift; 0% = protein alone, 100% = glycine-bound protein; Tm shift relative to glycine control, % at 25 µM; actives 2.5% (n = 340,000);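 active means melting temperature shift of at least 10% of the positive control shift, at one fixed dose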
proKLK7 act – activates the human kallikrein-7 zymogen; actives 0.9% (n = 370,000); purified proKLK7, EDANS-DABCYL substrate fluorescence; 100% is mature enzyme control, 0% vehicle; activation, % at 7 µM;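 active means activation above the mean of all tested compounds plus 3 SD, computed per campaign excluding outliers beyond control limits, cut at about 13% in these data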
ADAM17 inh – inhibits human ADAM17 | actives 0.83% (n = 370,000) | inhibition, % at 6.95 µM | AID 720648 | recombinant ADAM17, EDANS/DABCYL FRET peptide cleavage | P78536;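 active means inhibition above the mean of compounds lying between control limits plus 3 SD, set per campaign, cut at about 8.5% in these data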;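 further: 0% = DMSO-only wells as the low control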
AHR activator – activators of human aryl hydrocarbon receptor; AHR-responsive luciferase reporter cells, luminescence; activation, % at 5 µM; actives 2.5% (n = 320,000); in the data active means activation above about 47%;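 further: 0% = vehicle wells and 100% = reference agonist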
The depositor's hits bear a star; i = inactive; / = no result given.

SMILES	ADAM10 inh	rCAG RNA binder	NR3A LBD binder	proKLK7 act	ADAM17 inh	AHR activator
CC(C)(C)OC(=O)N1CCC[C@@H]1C(=O)N1CCC[C@@H]1C(=O)NCc1ccccc1	3	0	/	0	-1	/
COc1ccc(C(=O)Nc2cc(OC)cc(OC)c2)cc1	4	-1	1	1	0	57*
N#Cc1cc(-c2ccccc2)nn1-c1ccccc1	-22	-1	5	0	-2	68*
O=c1[nH]c2cc3c(cc2cc1CN(CCCO)Cc1nnnn1Cc1ccc(F)cc1)OCO3	-169	0	0	2	-61	54*
COc1ccc(-c2cc(C(=O)NN=Cc3ccccc3F)[nH]n2)cc1	-9	3	/	0	-1	/
O=C(Nc1ccc2ncccc2c1)Nc1ccc2ncccc2c1	-41	17	33*	-12	-28	0
CCNc1nc(NCC)n2c(SC(C(=O)Nc3cc(Cl)cc(Cl)c3)c3ccccc3)nnc2n1 (configuration not stated)	-3	2	11*	0	-1	0
COc1cc2[nH]c(=S)nc(NCc3cccs3)c2cc1OC	-4	2	-5	0	-1	60*
CCCCCCC1CC(CSc2ncn[nH]2)OC1=O (configuration not stated)	2	-3	15*	0	-2	0
COC(=O)c1ccsc1NS(C)(=O)=O	-34	1	/	0	-2	/
COC(=O)[C@@H](Cc1ccccc1)NC(=O)[C@H]1O[C@@H](n2cnc3c(=O)[nH]c(N)nc32)[C@H](O)[C@@H]1O	4	2	/	0	2	/
COc1ccccc1C(=O)NC(=S)Nc1ccc(NC(=O)c2cccs2)cc1	1	1	30*	0	1	25
CC(=O)C1=C(C)NC(SCC(=O)c2ccc(Cl)cc2Cl)=C(C#N)C1c1ccco1 (configuration not stated)	10	9	/	-2	4	107*
Cc1cc(C)nc(NN=CC2=C(N3CCOCC3)/C(=C/c3ccc(Cl)cc3)CC2)n1	-36	21	-7	0	-7	/
CCOCCCNC(=O)c1c[nH]c2ccc(OCC)cc2c1=O	-5	-3	-1	0	-4	51*
CCOC(=O)CC1(C)Sc2ccccc2N1S(=O)(=O)c1ccc(C)cc1 (configuration not stated)	10	0	/	1	5	/
CCCc1ccc(NC(=O)C2CCN(c3cnccn3)CC2)cc1	-38	-5	6	-8	-12	3
Cn1c(=N)n(CC(=O)c2ccc(Cl)c(Cl)c2)c2ccccc21	-5	12	-1	-2	3	54*
COc1ccc(Br)cc1C=NNS(=O)(=O)c1ccc(C)cc1	0	15	/	0	1	/
COCC1CCN(C(=O)c2cc(COc3ccccc3SC)on2)C1 (configuration not stated)	-2	0	-2	0	0	1
COC(=O)[C@@]1(C(C)C)N=C(c2cc(OC)c(OC)c(OC)c2)[C@]2(O1)C(=O)Nc1ccccc12	-11	-1	/	0	-2	/
O=C(NCCc1ccccc1)C1CCN(S(=O)(=O)c2cccs2)CC1	2	1	-1	-1	7	1
Cn1ccnc1COc1ccc(C=O)cc1	5	2	1	0	-2	0
C[n+]1c(-c2ccccc2)cc2c(=Cc3ccc([N+](=O)[O-])cc3)c3ccccc3n21	-71	11	14*	-3	-26	/
Cc1ccc2cc(S(=O)(=O)NCCC(=O)O)ccc2c1	2	0	0	0	-3	0
SMILES	ADAM10 inh	rCAG RNA binder	NR3A LBD binder	proKLK7 act	ADAM17 inh	AHR activator
CCNc1nc(NCC)n2c(SCC(=O)Nc3cccc(Cl)c3)nnc2n1	/	/	2	/	/	4
CCC(CC)c1nnc(NC(=O)c2cccc(S(=O)(=O)N3CCc4ccccc43)c2)s1	15	13	1	0	7	8
Cc1cc(C)cc(NC(=S)NCCSc2ccc(Cl)cc2)c1	7	4	13*	0	4	-3
Cc1cncc(N2CCN(c3ccccn3)CC2)n1	-13	2	/	0	-3	/
CC(=O)Nc1ccc2nc(NC(=O)COc3ccccc3C)sc2c1	-2	8	23*	1	-2	39
Oc1cc(O)cc(-c2cc3ccc(O)cc3o2)c1	i	12	16*	-234	-324	0
O=C(/C=C/c1ccco1)Oc1cc(Br)cc(/C=N/NC(=O)c2ccccc2O)c1	-7	19	11*	-4	-2	24
O=C(O)COc1ccc(/C=N/NC(=O)c2ccccc2Br)cc1	/	/	-2	/	/	11
Cc1cc(Cl)c2oc(C(=O)N(C)Cc3nccn3C)c(C)c2c1	1	-4	1	1	2	/
Cc1cc(C)nc(NC(=NCCc2c[nH]c3ccccc23)NC(=O)Nc2ccccc2)n1	16	8	10*	0	5	52*
COc1ccccc1S(=O)(=O)N(C)C[C@H]1Oc2cc(C#CCC3CCCC3)ccc2S(=O)(=O)N([C@H](C)CO)C[C@H]1C	3	11	/	0	1	/
COc1ccc(N/N=C(/C#N)S(=O)(=O)c2nsc(C)c2C#N)cc1	-10	33	2	1	-6	5
COc1ccc(-c2nn(-c3ccccc3)cc2/C=N/NS(=O)(=O)c2ccccc2)cc1	11	27	21*	0	4	50*
COc1cccc2cc(C(=O)CS(=O)(=O)c3ccc(C(C)(C)C)cc3)c(=O)oc12	3	38*	-3	-1	-3	-1
O=C(CSc1nnc(-c2ccc(Cl)cc2)n1C1CCCCC1)NN=Cc1c(O)ccc2ccccc12	-5	14	/	-3	1	/
CCOc1ncccc1C(=O)Nc1ccc(F)c(F)c1	2	-4	1	-1	-1	60*
C/C(CC(=O)NC1CCCC1)=N\NC(=O)c1ccc([N+](=O)[O-])c(Cl)c1	1	8	-2	-1	5	1
CCO/C=C1/C(=O)N(CC)c2ccccc21	1	0	-1	0	-1	7
CCN(CC)C(=O)CC[C@H]1CC[C@]2(CCCN(Cc3ccc(Br)cc3)C2)O1	-2	0	/	-1	-4	/
Cc1ccc(S(=O)(=O)NN=Cc2ccccc2Cl)cc1	-14	4	/	7	-1	/
Cc1cc2c3nonc3ccc2n1-c1ccccc1	-62	0	1	-4	-16	3
CCOC(=O)C1=NN(C(=O)Nc2ccc(OC)cc2)C2C(=O)N(c3cccc(C(F)(F)F)c3)C(=O)C12 (configuration not stated)	6	54*	-5	1	1	-1
